In ChEMBL document CHEMBL4513149, “CO-ADD screening of MMV (CH) - MMV compounds” (2021) one finds Inhibition data, which are given here for 15 compounds.

The structures appear in SMILES notation. Entries with a potency or affinity are not part of this list.

This assay deals with Staphylococcus aureus. The following applies: Concentration 20 uM; ASSAY_TEST Inhibition of Bacterial Growth; detection method Absorption (OD600); MEDIA CAMHB; plate type 384well; NBS; CORNING #3640; time 18 hr.
As for `CCC(NC(=O)c1ccccc1NC(=O)c1ccc(C)cc1)C(=O)OC` (stereo not given), the Inhibition turned out to be 17.84%. The value for `O=C(CN1CCOCC1)Nc1ccc2ncnc(Nc3ccc(OCc4cccc(F)c4)c(Cl)c3)c2c1` was 14.97%; that for `CC(=O)Nc1ccc(NC(=O)c2cc(-c3cc(Cl)ccc3O)n[nH]2)cc1` was 5.62%. The value for `C[C@]1(O)C[C@@H](c2nc(-c3ccc4ccc(-c5ccccc5)nc4c3)c3c(N)nccn32)C1` [LINSITINIB] was 13.39%; that for `Cc1ccc(S(=O)(=O)Nc2ccc(CN3CCN(C(=O)c4cccc(C#N)c4)CC3)cc2)cc1` was 8.99%. The value for `CC(C)n1ncc2c(C(=O)NCC(c3cccs3)N3CCOCC3)cc(-c3ccccc3)nc21` (stereo not given) was 11.85%; that for `CC1=Nc2ccc(Cl)cc2C(c2ccccc2)N1CCNC(=O)CN(C)C` (stereo not given) was 20.65%. Take `COc1ccc(-c2onc(C(F)(F)F)c2-c2ccc(Cl)cc2)c(O)c1`: the Inhibition is on record as 22.97%. `COc1cccc(-c2cc3c(Nc4cccnc4)nccc3[nH]2)c1`: the Inhibition stood at 13.42%. The value for `CCOc1ccc(-c2nc(NC(=O)CS(=O)(=O)c3ccccc3)sc2C)cc1` was 3.82%; that for `COc1cc(NC(=O)Cc2nn(C)c(=O)c3ccccc23)ccc1Cl` was 23.8%. The value for `COc1cc(-c2cc(-c3ccc(S(C)(=O)=O)cc3)cnc2N)ccc1O` was 12.87%; that for `O=C(NC1CC1)c1ccc(N2CCOc3ccc(Cl)cc32)s1` was 18.01%.

The compound `COC(=O)c1cccc2oc(-c3cccc(OC)c3NC(=O)c3cc(-c4ccccc4)on3)nc12` gave an Inhibition of 11.44%. The value for `O=C1COCc2ccc(Br)cc2N1Cc1ccc(C(F)(F)F)cc1` was 12.84%.
